Measurements as given in PubChem BioAssay AID1984 (Sanford-Burnham Center for Chemical Genomics, 2009).
Among all 290,000 compounds or so, about 35 (0.01%) were called active.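 The calls were made as follows: active = EGFP signal decrease of at least 30% at 10 µM or well 3 SD below plate mean, unless failing retest; inactive = the rest, including hits failing retest or dose response.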 This excerpt belongs to a sample that is enriched for actives.

biological target: p/CIP-EGFP fusion (nuclear receptor coactivator 3, mouse) (UniProt Q05BA5); assay: compounds lowering mouse p/CIP (NCOA3) protein levels – fluorescence, F442A cells, EGFP fusion, primary screen (AID 1984); conditions: 16 h, at 10 µM, stronger effect = higher value
Sequence (Q05BA5 1-1403): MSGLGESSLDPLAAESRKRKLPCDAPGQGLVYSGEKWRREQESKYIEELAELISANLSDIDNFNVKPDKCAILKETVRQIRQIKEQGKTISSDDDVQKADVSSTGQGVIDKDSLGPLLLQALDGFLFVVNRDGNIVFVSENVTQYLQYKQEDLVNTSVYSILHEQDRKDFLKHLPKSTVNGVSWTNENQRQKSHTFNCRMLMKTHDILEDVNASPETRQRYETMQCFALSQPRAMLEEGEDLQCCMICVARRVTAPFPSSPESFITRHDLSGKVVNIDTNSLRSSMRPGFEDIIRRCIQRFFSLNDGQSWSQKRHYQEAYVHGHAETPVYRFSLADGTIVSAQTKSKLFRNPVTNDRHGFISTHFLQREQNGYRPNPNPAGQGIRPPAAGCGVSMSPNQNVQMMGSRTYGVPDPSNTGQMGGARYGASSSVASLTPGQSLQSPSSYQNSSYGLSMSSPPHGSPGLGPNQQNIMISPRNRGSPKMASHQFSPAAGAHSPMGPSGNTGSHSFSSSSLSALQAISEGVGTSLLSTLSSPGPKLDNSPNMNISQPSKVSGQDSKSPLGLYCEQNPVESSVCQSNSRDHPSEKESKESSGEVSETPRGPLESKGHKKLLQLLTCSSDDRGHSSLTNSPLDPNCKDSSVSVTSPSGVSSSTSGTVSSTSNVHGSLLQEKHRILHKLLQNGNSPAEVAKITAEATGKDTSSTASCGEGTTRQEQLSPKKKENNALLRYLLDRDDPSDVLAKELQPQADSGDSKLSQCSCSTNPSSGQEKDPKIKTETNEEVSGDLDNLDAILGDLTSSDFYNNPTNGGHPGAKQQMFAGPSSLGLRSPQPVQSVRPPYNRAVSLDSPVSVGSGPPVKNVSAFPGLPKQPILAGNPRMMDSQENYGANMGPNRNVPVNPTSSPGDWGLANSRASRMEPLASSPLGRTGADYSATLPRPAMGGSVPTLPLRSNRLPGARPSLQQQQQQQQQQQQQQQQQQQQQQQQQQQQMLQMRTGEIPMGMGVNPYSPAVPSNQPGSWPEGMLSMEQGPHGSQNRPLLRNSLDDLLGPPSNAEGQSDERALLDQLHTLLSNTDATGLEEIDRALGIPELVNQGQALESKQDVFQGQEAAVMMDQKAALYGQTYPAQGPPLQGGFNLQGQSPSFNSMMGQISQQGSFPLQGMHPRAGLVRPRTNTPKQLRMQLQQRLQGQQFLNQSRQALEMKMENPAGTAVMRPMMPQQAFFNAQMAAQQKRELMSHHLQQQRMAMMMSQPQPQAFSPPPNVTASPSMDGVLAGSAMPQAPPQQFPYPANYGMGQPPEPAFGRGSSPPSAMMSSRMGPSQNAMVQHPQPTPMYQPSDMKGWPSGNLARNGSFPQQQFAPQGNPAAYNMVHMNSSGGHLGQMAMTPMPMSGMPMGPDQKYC

Decrease of EGFP signal, inactive:
CC(NCCc1ccc(S(N)(=O)=O)cc1)C(=O)NCc1ccccc1 (configuration not stated) -40%
O=S(=O)(NC1CC2CCC1C2)c1ccc(Cl)cc1 (configuration not stated) -15.4%
COc1ccccc1NC(=S)N1CCN(c2ccc(F)cc2)CC1 -2%
CCCOc1ccc(Cc2c(O)nc(N)[nH]c2=O)cc1C -10.4%
CC1(C)CCSC(/C=C/c2ccccc2)=N1 -5.5%
CSc1ccc(/C=C/C(=O)NC23CC4CC(CC(C4)C2)C3)cc1 0.4%
COCc1c(C(=O)N/N=C(\C)c2ccncc2)nnn1-c1nonc1N 1.8%
O=S(=O)([N-]c1nc2ccccc2nc1-[n+]1ccc(Cc2ccccc2)cc1)c1ccc(Br)s1 -27.8%
CCCc1cc(C(=O)N2CCCC(CO)(CCCc3ccccc3)C2)n(C)n1 (configuration not stated) -7.2%
COc1ccc2[nH]c(C(=O)N/N=C/c3cc(OC)c(OC)c(OC)c3)cc2c1 -8.7%
Cc1ccc(NS(=O)(=O)c2cc3c(cc2C)NC(=O)CO3)cc1 -4.5%
CCOCCc1nn2c(=O)cc(CSCC(=O)Nc3cccc(C)c3C)nc2s1 4.4%
COc1ccc(N2CCC(N3CCN(C)C(CCO)C3)CC2)cc1 (configuration not stated) 13.5%
O=C(NCc1ccccc1)C(c1cccnc1)N(C(=O)c1csnn1)c1ccc(F)cc1 (configuration not stated) -5.9%
Cc1cc2c(=O)n(CC(=O)NCC(=O)Nc3ccc(C(C)C)cc3)cnc2s1 3.7%
COC(=O)c1sc(-c2ccc(C(C)(C)C)cc2)cc1NC(=O)/C=C/C(=O)O -12.7%
O=C(O)/C=C/C(=O)NNc1ccc([N+](=O)[O-])cc1 -13%
Nc1nc(Nc2ccccc2F)nc(NC2CCCCC2)c1[N+](=O)[O-] -4.1%
COc1ccc(CN2CCN(Cc3ccc(OC)c(OC)c3OC)CC2)cc1 -4.7%
C=CCSc1nnc(N2C(=O)C(O)=C(C(=O)c3ccco3)C2c2ccc(F)cc2)s1 (configuration not stated) -15.4%
Cc1ccc(CNC(=O)CCC(=O)N2CC(C)Sc3ccccc32)cc1 (configuration not stated) -1.6%
CC(C)CC(O)C1CCN(C(=O)CCc2nnc(-c3ccc4c(c3)OCO4)o2)CC1 (configuration not stated) -14.9%
O=C(c1ccc2nc(N3CCOCC3)sc2c1)N1CCN(c2ccc(Cl)cc2)CC1 -11.7%
COc1ccc(C(C(=O)NCC2CCCO2)N(C(=O)Cn2nnc3ccccc32)c2ccc(NC(C)=O)cc2)cc1OC (configuration not stated) -4.9%
O=C(c1cc(COc2ccc(F)cc2F)on1)N1CCOCC1 -0.2%
O=C(NCc1ccco1)/C(=C/c1cccc([N+](=O)[O-])c1)NC(=O)c1ccco1 1%
Cc1ccccc1N1CCN(C2CCCN(C(=O)c3ocnc3C)C2)CC1 (configuration not stated) -18.6%
COc1cc(/C=N/NC(=O)c2cccnc2)ccc1OC(=O)c1cccc(Br)c1 -4.4%
CS(=O)(=O)N(CC(=O)Nc1ccc(F)cc1)C1CCCCC1 -0.5%
CC(C)CNC(=O)COC(=O)c1ccccc1OCC(=O)Nc1ccc(Br)cc1 -13.9%
Cc1c(C(=O)NCCN(C)C)oc2ccc(S(=O)(=O)N3CCCC3)cc12 -12.5%
O=C(Nc1ccc(C(=O)O)cc1)/C(=C\c1ccccc1)NC(=O)c1ccc(Br)cc1 -17.7%
Cc1c(Cl)c([N+](=O)[O-])nn1CC(=O)NCCCN1CCOCC1 5.3%
COc1cc(/C=C2\C(=N)N3N=C(CC(=O)N4CCOCC4)SC3=NC2=O)cc(OC)c1OC -17%
O=C(NC(=S)Nc1ccc2oc(=O)ccc2c1)c1ccc(-c2cccc(Cl)c2Cl)o1 -4.3%
CN(C)CCN(Cc1ccccc1)S(=O)(=O)c1csc(C(N)=O)c1 15.1%
COC(=O)C1CCCCN1C(=O)c1ccc(OC2CCN(C(C)=O)CC2)c(OC)c1 (configuration not stated) 0.9%
O=C(Cc1ccccc1Cl)N1CCOCC1 -2.9%
Cc1c2cnn(CC(=O)NCCCN3CC(C)CC(C)C3)c(=O)c2c(C)n1Cc1ccc(Cl)cc1 (configuration not stated) 0.5%
CCCC[C@H]1COCCS(=O)(=O)N1Cc1cccc(Cl)c1 -5.5%
O=C1COc2ccc(S(=O)(=O)NCCc3ccc(Cl)cc3)cc2N1 8.8%
Cc1cc(NC(=O)c2ccco2)c(=O)n(Cc2c(F)cccc2Cl)c1 -5.8%
Cc1cc(S(=O)(=O)Nc2ccc(C(=O)NCC(c3ccco3)N3CCCC3)cc2)ccc1F (configuration not stated) -3%
COc1ccc(CCNc2ncnc3c2nnn3Cc2ccccc2)cc1 -4%
COc1ccc(Cc2nnc(N/N=C/c3ccccc3O)[nH]c2=O)cc1OC -4%
O=C(NNC1=C(C(=O)C(F)(F)F)CCC1)c1ccncc1 -15.9%
Cc1ccnc(N2C(=O)c3ccc([N+](=O)[O-])cc3C2=O)c1 -1.5%
COc1ccc2c(C(=O)c3ccc(C)cc3)n(CCC(N)=O)[n+]([O-])c2c1 -5.8%
CC(C)C(C(=O)NCc1ccco1)N(CC1CCCO1)C(=O)CNS(=O)(=O)c1ccc(F)cc1 (configuration not stated) -1.5%
Cc1cccc(NC(=O)NC2(C)CCS(=O)(=O)C2)c1 (configuration not stated) -6.6%
O=C(O)C1CCCN1S(=O)(=O)c1ccc(Br)cc1 (configuration not stated) -0.2%
Cc1ccc(C)c(N2CCN(S(=O)(=O)c3c(C)[nH]c(C)c3C(=O)N3CCCC3)CC2)c1 3.6%
O=C(NCc1ccncc1)C1CCCN(S(=O)(=O)c2ccc(Br)cc2)C1 (configuration not stated) -8.8%
COc1ccc(NS(=O)(=O)c2cccc3nsnc23)cc1Cl -11.8%
COc1ccc(C(=O)C2CCCN(C(=O)c3cc4nc(C)cc(C)n4n3)C2)cc1F (configuration not stated) -9.2%
CCn1c(SCC(=O)NC2CC2)nnc1-c1ccccn1 0.1%
Cc1nc2cc(C(F)(F)F)ccc2n1CCNc1nc(-c2cc(Cl)c(N)c(Cl)c2)cs1 -2.4%
